The text below walks through data of PubChem BioAssay (Tox21).

Assay [1] is described as follows: Nuclear factor erythroid 2-related factor 2/antioxidant responsive element (Nrf2/ARE) small molecule agonists: qHTS cell viability counter screen in human keratinocytes (AID 1919968; active = well fitted curve in the direction sought with a large enough effect in the repeat runs; an effect the other way counts as inactive or inconclusive; also: nearly all actives have a fitted effect of over 55% in size). The method in brief: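 Cells of the KeratinoSens line were plated at 1,500 per well and left for 5 h before compound transfer from DMSO stocks. After a 23 h incubation (37 C, 5% CO2), CellTiter-Fluor was added. Signal was taken as fluorescence intensity 1 h later.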

Assay [2] in a line: Nuclear factor erythroid 2-related factor 2/antioxidant responsive element (Nrf2/ARE) small molecule agonists: luciferase reporter gene qHTS assay in human keratinocytes (AID 1919969). Also: nearly all actives have a fitted effect of over 35% in size. For orientation: In a reporter assay the amount or activity of a reporter protein is the signal.
Assay [3] has as its target Gonadotropin-releasing hormone receptor (Homo sapiens) (UniProt P30968). The assay is described as follows: Human gonadotropin-releasing hormone receptor (GnRHR) small molecule agonists, calcium flux assay in GnRHR-HEK293 cells (AID 1920063). Also: nearly all actives have a fitted effect of over 35% in size. Summed up:
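Compounds dissolved in DMSO are pin-transferred onto dye-loaded GnRHR-HEK293 cells, which were seeded 18 h before at 37 C/5% CO2. Calcium signal is read as fluorescence intensity at 1 s intervals for 3 min.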

In assay [4] the target is KiSS-1 receptor (Homo sapiens) (UniProt Q969F8). The experiment in a line: Human kisspeptin (KISS1R) small molecule agonists, calcium flux assay in KISS1R-HEK293 cells (AID 1920064; active = well fitted curve in the direction sought with a large enough effect in the repeat runs; an effect the other way counts as inactive or inconclusive). The method in brief:
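Cell line: HEK293, stable human KISS1R. Dye loading 1 h at 37 C after 18 h culture. Read: kinetic fluorescence, 480/540 nm, 3 min at 1 s intervals.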
Background: A change in cytosolic calcium serves as a functional read-out for many receptors and channels.

Assay [5] in a line: G protein-coupled receptor (GPCR) small molecule agonists, calcium flux assay: HEK293 wild type cell line counter screen (AID 1920065). Summed up: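 Tox21 10K compounds, 15 concentrations each in triplicate, pin-transferred in DMSO onto dye-loaded cells; kinetic read at 480/540 nm for 3 min, 1 s intervals.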
Assay [6] can be described thus: p53 small molecule agonists, cell-based qHTS assay with human liver microsomes: qHTS cell viability counter screen (AID 1963579). Also: nearly all actives have a fitted effect of over 45% in size. The method in brief:
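Metabolically activated exposure: compounds, human liver microsomes and NADPH (0.5 mg/mL final apiece) were added to p53RE-bla cells seeded 5 h earlier, left 16 h at 37 C, and then assessed for viability by CellTiter-Glo luminescence.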

Assay [7] in a line: p53 small molecule agonists, cell-based qHTS assay with rat liver microsomes: qHTS cell viability counter screen (AID 1963580). Also: nearly all actives have a fitted effect of over 45% in size. The method in brief:
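Rat liver microsome (0.5 mg/mL final) and NADPH (0.5 mg/mL final) co-incubation with compounds for 16 h at 37 C on HCT-116 p53RE-bla cells; cytotoxicity taken from intracellular ATP luminescence.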
Background: In qHTS, concentration-response curves come from the screen itself.

Assay [8] is described as follows: p53 small molecule agonists, cell-based qHTS assay: qHTS cell viability counter screen (AID 1963581). Also: nearly all actives have a fitted effect of over 45% in size. The method in brief:
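ATP content measured by luminescence in HCT-116 p53RE-bla cells treated 16 h at 37 C, same wells as the reporter screen.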

The target of assay [9] is 5-hydroxytryptamine receptor 2A (Homo sapiens) (UniProt P28223). The experiment in a line: 5-hydroxytryptamine receptor 2A (HTR2A) small molecule antagonists, cell-based qHTS assay (AID 1963586). Also: nearly all actives have a fitted effect of over 45% in size. Also: potency is read from the fitted curve at half-maximal effect. Summed up: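 CHO cells stably expressing human HTR2A were plated for 18 h at 37 C, then loaded with calcium dye for 1 h. Compounds were preincubated 5 min at room temperature before DOI (4 nM solution) was added. Kinetic fluorescence was read for 3 min.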

Assay [10] concerns the target Muscarinic acetylcholine receptor M1 (Homo sapiens) (UniProt P11229). The experiment in a line: Cholinergic receptor muscarinic 1 (CHRM1) small molecule antagonists, cell-based qHTS assay (AID 1963588). Also: nearly all actives have a fitted effect of over 40% in size. The method in brief: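 Compounds were tested at 15 concentrations in three independent runs. Dye-loaded CHRM1-CHO cells were exposed 5 min at room temperature before stimulation by acetylcholine added at 50nM. Intracellular calcium was read kinetically on FDSS for 3 min.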

Assay [11] can be described thus: cAMP Responsive Elements (CRE) small molecule agonists, cell-based qHTS assay (AID 1963590). The method in brief: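 HEK 293T cells stably bearing CRE-bla were plated at 2,000 cells per well and rested 18 h. Compounds, positive controls or DMSO were added for 3 h at 37 C. LiveBLAzer B/G substrate was then loaded for 2 h at room temperature.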
The nature of assay [12]: cAMP Responsive Elements (CRE) small molecule antagonists, cell-based qHTS assay (AID 1963591; active = well fitted inhibition curve with a large enough effect in the signal ratio in the repeat runs, not every such curve was filed as active; the % refers to the signal ratio). The method in brief:
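First, CRE-bla HEK293T cells settled 18 h at 37 C. Next, compound and 0.25 uM final NKH477 were applied for 3 h. Last, LiveBLAzer B/G substrate was loaded for 2 h at room temperature.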

Assay [13] addresses Beta-2 adrenergic receptor (Homo sapiens) (UniProt P07550). The assay is described as follows: Adrenergic beta2 receptor (ADRB2) small molecule antagonists, cell-based qHTS assay (AID 1963592). Also: series mostly up to about 92 µM; nearly all actives have a fitted effect of over 50% in size. The method in brief:
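Assay format: CHO-ADRB2 cells, 18-20hr seeding at 37C/5% CO2, then compound plus 1nM isoproterenol agonist mix for 0.5hr RT. Homogeneous time-resolved fluorescence cAMP detection after 1hr, expressed as 665/615 nm ratio.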

Assay [14] has as its target D(2) dopamine receptor (Homo sapiens) (UniProt P14416). The experiment in a line: Dopamine D2 receptor (DRD2) small molecule agonists, cell-based qHTS assay (AID 1963594). Also: nearly all actives have a fitted effect of over 35% in size. The method in brief: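 cAMP accumulation in DRD2-HEK293 cells measured by HTRF after 1 h detection; compounds added 10 min before NKH477 (200nM […]) forskolin-analogue stimulation, 30 min at room temperature, with Ro20-1724 present at 0.1 mM final.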

Assay [15] shares this target. The assay is described as follows: Dopamine D2 receptor (DRD2) small molecule antagonists, cell-based qHTS assay (AID 1963595; active = well fitted inhibition curve with a large enough effect in the signal ratio in the repeat runs, with a control signal flat; the % refers to the signal ratio). The method in brief:
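Antagonist mode in DRD2-HEK293 cells: after compound addition with 0.1 mM Ro20-1724, cells received quinpirole (12 nM) and NKH477 (200 nM) for 30 min at room temperature; HTRF cAMP read after 1 h detection.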

Assay [16] concerns the target Muscarinic acetylcholine receptor M1 (Homo sapiens) (UniProt P11229). The experiment in a line: Cholinergic receptor muscarinic 1 (CHRM1) small molecule agonists, cell-based qHTS assay (AID 1963589). Also: nearly all actives have a fitted effect of over 35% in size. Summed up:
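Homogeneous fluorescence calcium flux, agonist mode. Human M1-expressing CHO cells; compound dosed at 15 concentrations, three independent runs; signal sampled every 1 sec.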

Assay [17] deals with 5-hydroxytryptamine receptor 2A (Homo sapiens) (UniProt P28223). The assay is described as follows: 5-hydroxytryptamine receptor 2A (HTR2A) small molecule agonists, cell-based qHTS assay (AID 1963587). Also: nearly all actives have a fitted effect of over 30% in size. Summed up: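 Kinetic calcium-flux fluorescence (2 min, 1 sec intervals) after compound addition in agonist mode. HTR2A-CHO cells were cultured 18 h, then dye-loaded 1 h at 37 C.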

Assay [18] concerns the target Beta-2 adrenergic receptor (Homo sapiens) (UniProt P07550). The experiment in a line: Adrenergic beta2 receptor (ADRB2) small molecule agonists, cell-based qHTS assay (AID 1963593).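 Also: CHO cells stably overexpressing human ADRB2.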 The method in brief: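 CHO cells stably over-expressing ADRB2 were plated overnight at 37C, then dosed with compounds plus a stimulation mix containing 100uM IBMX and 25uM Ro-20-1724 for 0.5hr at room temperature. cAMP was measured by HTRF competition, 1hr.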

The structures appear in SMILES notation. Unmarked numbers belong to inactive results. Results filed as inconclusive are left out. Active and inactive are the calls of the source. Unless noted, calls follow the shape of the full dose curve.

Sequence of 5-hydroxytryptamine receptor 2A (Homo sapiens) (P28223 whole entry, looked up): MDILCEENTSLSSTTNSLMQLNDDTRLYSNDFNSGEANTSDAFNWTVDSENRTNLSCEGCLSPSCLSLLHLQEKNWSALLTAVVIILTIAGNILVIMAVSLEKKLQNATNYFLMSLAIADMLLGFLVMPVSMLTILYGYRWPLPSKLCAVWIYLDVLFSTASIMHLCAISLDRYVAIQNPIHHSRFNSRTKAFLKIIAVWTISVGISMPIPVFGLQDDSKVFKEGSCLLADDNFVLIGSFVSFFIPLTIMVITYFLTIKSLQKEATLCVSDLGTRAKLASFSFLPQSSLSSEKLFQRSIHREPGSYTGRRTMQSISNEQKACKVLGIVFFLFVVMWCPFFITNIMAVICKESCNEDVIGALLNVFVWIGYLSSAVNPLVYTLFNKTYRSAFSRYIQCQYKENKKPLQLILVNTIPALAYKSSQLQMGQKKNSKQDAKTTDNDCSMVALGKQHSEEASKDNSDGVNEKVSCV
Sequence of Gonadotropin-releasing hormone receptor (Homo sapiens) (P30968 whole entry, looked up): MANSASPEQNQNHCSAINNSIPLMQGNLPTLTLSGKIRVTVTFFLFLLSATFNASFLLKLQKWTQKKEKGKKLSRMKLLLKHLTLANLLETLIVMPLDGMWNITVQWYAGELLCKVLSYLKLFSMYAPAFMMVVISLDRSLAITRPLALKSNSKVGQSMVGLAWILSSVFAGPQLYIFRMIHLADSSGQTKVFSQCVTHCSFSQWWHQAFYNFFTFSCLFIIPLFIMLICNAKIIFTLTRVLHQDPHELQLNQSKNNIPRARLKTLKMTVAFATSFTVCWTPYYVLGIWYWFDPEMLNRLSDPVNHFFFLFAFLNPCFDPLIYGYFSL
Sequence of KiSS-1 receptor (Homo sapiens) (Q969F8 whole entry, looked up): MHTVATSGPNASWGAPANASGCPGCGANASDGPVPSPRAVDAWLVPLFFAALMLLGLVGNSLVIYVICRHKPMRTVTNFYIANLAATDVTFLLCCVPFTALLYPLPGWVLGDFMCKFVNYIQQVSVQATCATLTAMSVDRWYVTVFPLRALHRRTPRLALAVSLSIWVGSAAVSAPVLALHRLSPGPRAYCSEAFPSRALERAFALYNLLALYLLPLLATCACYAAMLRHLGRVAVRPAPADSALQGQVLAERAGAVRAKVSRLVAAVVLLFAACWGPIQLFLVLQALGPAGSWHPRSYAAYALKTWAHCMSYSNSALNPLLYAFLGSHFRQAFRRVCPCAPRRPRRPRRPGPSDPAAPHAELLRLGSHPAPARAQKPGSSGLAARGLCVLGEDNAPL
Sequence of D(2) dopamine receptor (Homo sapiens) (P14416 whole entry, looked up): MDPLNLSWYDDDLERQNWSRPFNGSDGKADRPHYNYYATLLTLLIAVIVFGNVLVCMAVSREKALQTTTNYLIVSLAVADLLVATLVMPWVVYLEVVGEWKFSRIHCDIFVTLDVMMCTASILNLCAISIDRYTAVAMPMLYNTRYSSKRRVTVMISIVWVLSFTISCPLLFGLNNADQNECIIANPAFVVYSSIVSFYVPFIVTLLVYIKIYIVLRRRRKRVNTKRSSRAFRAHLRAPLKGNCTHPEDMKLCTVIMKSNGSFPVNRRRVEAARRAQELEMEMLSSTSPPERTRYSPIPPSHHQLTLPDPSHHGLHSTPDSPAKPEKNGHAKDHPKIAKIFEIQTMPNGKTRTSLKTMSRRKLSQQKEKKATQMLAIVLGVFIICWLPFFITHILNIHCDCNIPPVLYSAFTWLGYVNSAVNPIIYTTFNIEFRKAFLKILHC
Sequence of Muscarinic acetylcholine receptor M1 (Homo sapiens) (P11229 whole entry, looked up): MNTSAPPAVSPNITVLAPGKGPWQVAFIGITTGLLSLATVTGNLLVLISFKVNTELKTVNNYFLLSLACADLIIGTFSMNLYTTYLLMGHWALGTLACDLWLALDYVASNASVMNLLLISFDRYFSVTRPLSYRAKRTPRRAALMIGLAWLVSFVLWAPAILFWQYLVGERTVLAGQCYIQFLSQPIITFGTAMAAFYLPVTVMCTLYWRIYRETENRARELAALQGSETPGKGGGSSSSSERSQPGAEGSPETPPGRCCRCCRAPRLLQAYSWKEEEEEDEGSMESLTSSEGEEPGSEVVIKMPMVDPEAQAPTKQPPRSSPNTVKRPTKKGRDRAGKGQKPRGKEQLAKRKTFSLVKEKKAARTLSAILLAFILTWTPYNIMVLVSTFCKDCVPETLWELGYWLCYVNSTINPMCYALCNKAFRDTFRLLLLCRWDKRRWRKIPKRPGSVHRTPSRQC
Sequence of Beta-2 adrenergic receptor (Homo sapiens) (P07550 whole entry, looked up): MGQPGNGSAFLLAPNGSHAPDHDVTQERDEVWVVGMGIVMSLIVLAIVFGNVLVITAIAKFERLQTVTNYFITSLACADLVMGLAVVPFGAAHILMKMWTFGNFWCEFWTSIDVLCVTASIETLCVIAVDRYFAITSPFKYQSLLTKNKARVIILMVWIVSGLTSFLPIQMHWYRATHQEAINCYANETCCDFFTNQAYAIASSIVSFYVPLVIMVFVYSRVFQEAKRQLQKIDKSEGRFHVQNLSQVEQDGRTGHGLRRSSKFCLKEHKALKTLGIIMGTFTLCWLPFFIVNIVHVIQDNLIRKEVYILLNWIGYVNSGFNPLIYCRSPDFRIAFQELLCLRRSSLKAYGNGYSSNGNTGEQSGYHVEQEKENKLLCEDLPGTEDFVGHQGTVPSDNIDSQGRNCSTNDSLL

In the case of `OCCC1CCCCN1` (stereo unspecified), the Potency result in assay [1], in [2], in assay [3], in [4], in [5] and in assay [6] was “inactive” throughout. Moreover, the Potency entry in [7], in [8], in assay [9], in assay [10], in assay [11] and in [12] was “inactive” each time. In addition, the Potency result in assay [13], in assay [14] and in assay [15] was “inactive” each time.

On to `Cc1ccc2ccc3cccc4ccc1c2c34`, for which the Potency entry in assay [1], in [2], in assay [3], in assay [4], in [5] and in assay [6] was “inactive” each time. The Potency result in [7], in assay [8], in [9], in assay [10], in [16] and in [12] was “inactive” in each case. Also, the Potency result in assay [13] and in assay [14] was “inactive” each time.

As to `O/N=C/C=N/O`, the Potency result in assay [1], in assay [2], in assay [3], in assay [4], in assay [5] and in assay [6] was “inactive” each time. The Potency entry in assay [7], in assay [8], in [9], in [17], in assay [16] and in [11] was “inactive” each time. Moreover, the Potency result in [13], in [18], in assay [14] and in assay [15] was “inactive” each time.

Regarding `Cn1cnc2c(=O)[nH]c(N)nc21`, the Potency result in assay [1], in assay [2], in assay [3], in [4], in assay [5] and in assay [6] was “inactive” each time. Further, the Potency entry in [7], in [8], in [9], in assay [17], in assay [16] and in assay [11] was “inactive” in each case. In addition, the Potency result in [12], in assay [18] and in assay [14] was “inactive” in each case.

On to `O=C(O)C1(C(=O)Nc2ccc(Cl)cc2Cl)CC1`, for which the Potency result in assay [1], in assay [2], in assay [3], in assay [4], in [5] and in assay [6] was “inactive” in each case. In addition, the Potency result in assay [7], in [8], in assay [10], in [16], in assay [13] and in assay [14] was “inactive” each time. Also, in [15], the Potency result is “inactive”. Besides, the Potency in assay [9] is 33.4 µM (active).

`CC(Cc1ccccc1)(NC(=O)CN)c1ccccc1` (stereo unspecified): the Potency entry in assay [1], in [2], in [3], in assay [4], in [5] and in assay [6] was “inactive” in each case. The Potency result in [7], in assay [8], in assay [9], in assay [17], in assay [16] and in assay [11] was “inactive” each time. Moreover, the Potency result in [12], in [13] and in assay [15] was “inactive” each time.

`COc1ccccc1OCC1CNC(=O)O1` (stereo unspecified): the Potency entry in [1], in assay [2], in assay [3], in assay [4], in assay [5] and in assay [6] was “inactive” in each case. For the same compound, the Potency entry in [7], in [8], in assay [9], in assay [17], in [16] and in [11] was “inactive” in each case. For the same compound, the Potency result in assay [13], in assay [14] and in [15] was “inactive” each time.

In the case of `NCCc1ccn[nH]1`, the Potency entry in assay [1], in [2], in [3], in [4], in assay [5] and in [6] was “inactive” each time. Also, the Potency entry in [7], in assay [8], in assay [17], in [10], in assay [16] and in assay [11] was “inactive” throughout. The Potency entry in assay [12], in [13], in assay [18], in [14] and in assay [15] was “inactive” throughout.
